Test results reported in PubChem BioAssay (NCI).
Compounds without any hit were thinned out: in the full panel of roughly 79,000, 15% have a hit. A number with no mark means an inactive call. Activity calls are given as the source filed them. No stated cut-off is given here; in the data, active means growth inhibition above about 70%; inactive means the rest.

What was measured:
[1] = NCI Yeast Anticancer Drug Screen. Data for the rad50 strain (AID 155);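 further: 0% = growth of vehicle-only cultures of the same strain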; conditions: S. cerevisiae rad50 strain growth inhibition, hits give high values
Method in brief: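 Vehicle-treated cultures provide the reference for the growth inhibition reported for compound-exposed, repair-deficient yeast.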

[2] = NCI Yeast Anticancer Drug Screen. Data for the mec2-1 strain (AID 157); conditions: S. cerevisiae mec2-1 strain, hits give high values
Method in brief: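 Test agents were screened against the mec2-1 yeast strain, with defined DNA repair or cell cycle alteration. Growth was scored as inhibition against vehicle-only controls.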

[3] = NCI Yeast Anticancer Drug Screen. Data for the sgs1 mgt1 strain (AID 161);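 further: 0% = growth of cultures given vehicle only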; conditions: S. cerevisiae sgs1 mgt1 strain, hits give high values
Method in brief: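 Genetically altered yeast, compound exposure, growth inhibition relative to vehicle.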

[4] = NCI Yeast Anticancer Drug Screen. Data for the cln2 rad14 strain (AID 165);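 further: 0% = growth equal to vehicle treated cultures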; conditions: S. cerevisiae cln2 rad14 strain, hits give high values
Method in brief: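 Growth of compound-exposed yeast (cln2 rad14 genotype) measured and expressed as inhibition relative to vehicle.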

[5] = NCI Yeast Anticancer Drug Screen. Data for the bub3 strain (AID 167); conditions: S. cerevisiae bub3 mutant strain, hits give high values
Method in brief: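 Mutant yeast screening strain plus compound; vehicle-treated cultures serve as the 0% inhibition reference.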

[6] = NCI Yeast Anticancer Drug Screen. Data for the mlh1 rad18 strain (AID 175); conditions: S. cerevisiae mlh1 rad18 strain growth inhibition, hits give high values
Method in brief: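 In this whole-cell yeast screen, a strain with altered DNA damage repair is challenged with compound, and its growth is measured against matched vehicle-treated controls.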

[7] = at 5.0 µM (retest, dose inferred, filed as 0.5)
[8] = at 50.0 µM (retest, dose inferred, filed as 5.0)

SMILES	growth inhibition [1, 7]	growth inhibition [1, 8]	growth inhibition ([1]; at 50.0 µM)	growth inhibition [2, 7] [%]	growth inhibition [2, 8]	growth inhibition ([2]; at 50.0 µM)	growth inhibition [3, 7] [%]	growth inhibition [3, 8]	growth inhibition ([3]; at 50.0 µM)	growth inhibition [4, 7] [%]	growth inhibition [4, 8]	growth inhibition ([4]; at 50.0 µM)	growth inhibition [5, 7]	growth inhibition [5, 8]	growth inhibition ([5]; at 50.0 µM)	growth inhibition [6, 7] [%]	growth inhibition [6, 8]	growth inhibition ([6]; at 50.0 µM)
CC1=NN(C(=O)c2ccncc2)C(=O)C1N=Nc1ccc(C)c([N+](=O)[O-])c1 (configuration not stated)	10%	61%	47.5%	2	28%	19.4%	29	94% (active)	88.8% (active)	6	24%	-14.6%	1%	18%	3.65%	12	69%	20.4%
Oc1c2c(c(O)c3ncccc13)C1C=CC2CC1 (configuration not stated)	-5%	99% (active)	97.7% (active)	0	99% (active)	97.1% (active)	-5	98% (active)	99.3% (active)	-25	98% (active)	84.8% (active)	2%	99% (active)	97.7% (active)	-4	99% (active)	98.3% (active)
CCOP(=O)(OCC)C(=C1C=C(C(C)(C)C)C(=O)C(C(C)(C)C)=C1)P(=O)(OCC)OCC	2%	97% (active)	98.2% (active)	-15	99% (active)	96.8% (active)	0	89% (active)	98.8% (active)	-4	99% (active)	97.2% (active)	5%	99% (active)	97.2% (active)	-12	98% (active)	96.8% (active)
COC(=O)C1=C(CS(=O)c2ccccc2[N+](=O)[O-])ON(C)C1c1ccccc1 (configuration not stated)	3%	49%	6.55%	-9	66%	53.1%	13	74% (active)	56.8%	-4	11%	22.2%	-3%	45%	59.4%	5	13%	68.5%
N#Cc1ccc([N+](=O)[O-])cc1C#N	-155%	97% (active)	99.2% (active)	-46	97% (active)	99.8% (active)	-56	98% (active)	99.6% (active)	-50	96% (active)	97.6% (active)	-66%	98% (active)	97.6% (active)	-135	98% (active)	99.5% (active)
Cn1c(=O)[nH]c2nnc(-c3ccccc3)nc2c1=O	7%	89% (active)	56.6%	6	92% (active)	29.2%	38	92% (active)	61.5%	-3	89% (active)	-13.7%	8%	93% (active)	33.4%	13	90% (active)	68.1%
O=C(CCl)[O][Bi]([O]C(=O)CCl)([c]1ccccc1)([c]1ccccc1)[c]1ccccc1	10%	51%	13%	11	58%	15.7%	32	83% (active)	-8.4%	26	59%	5.75%	31%	85% (active)	10.2%	17	71% (active)	23.1%
CCOC(=O)Cc1csc(/C=C/c2ccc(OC)c(OC)c2)n1	-15%	8%	17.2%	-1	20%	11.8%	-13	14%	6.9%	3	37%	-37.2%	7%	8%	-12.7%	1	18%	21.4%
COc1ccc2nc3cc(Cl)ccc3c(NCCCCN(C)C)c2c1	-2%	21%	40.7%	1	18%	35.8%	-5	30%	37.5%	5	21%	89.2% (active)	-3%	18%	39.6%	0	21%	31.5%
CCOC(=O)c1cc(C)c(O)c(C(=O)OCC)c1	-9%	4%	-0.45%	-12	-27%	16.1%	1	22%	0.65%	26	31%	6.8%	13%	27%	52.4%	-28	-9%	-10.8%
O=C(NCCNCCNCCNC(=O)c1cc(-c2ccccc2)nc2ccccc12)c1cc(-c2ccccc2)nc2ccccc12	-16%	57%	98.7% (active)	-10	63%	99.2% (active)	-7	41%	98.8% (active)	18	64%	99% (active)	-25%	86% (active)	99.2% (active)	-4	88% (active)	99% (active)
Oc1[nH]c2ccccc2c1N=NC(=S)N1CCCC1	15%	65%	33.5%	5	64%	58.6%	7	42%	54.6%	11	48%	55%	26%	74% (active)	61.6%	13	68%	57.8%
CNC(=O)N(C1=NCC(C)S1)c1ccc(C)c(C)c1 (configuration not stated)	-13%	97% (active)	63.9%	-21	98% (active)	74.9% (active)	-36	95% (active)	71.8% (active)	-17	76% (active)	57.2%	-22%	98% (active)	79.2% (active)	-17	89% (active)	69%
Cc1[nH]c2ccccc2c1/C=C1/CCCCCCC1=O	-1%	45%	93.8% (active)	-20	34%	93.6% (active)	-11	66%	96.5% (active)	3	24%	91.6% (active)	-2%	41%	93.5% (active)	-7	72% (active)	97.3% (active)
CCS(=O)(=O)/C=C\S(=O)(=O)CC	-154%	-117%	37.2%	-52	-36%	47.5%	-64	-43%	47.3%	-49	-37%	-12.7%	-65%	-59%	88.3% (active)	-147	-70%	69%
Nc1ccc2nc(Nc3ccc(Cl)c(Cl)c3)cnc2c1	-17%	97% (active)	85.7% (active)	-1	97% (active)	86.5% (active)	7	97% (active)	87.7% (active)	14	97% (active)	87.2% (active)	28%	95% (active)	83.8% (active)	25	87% (active)	80.8% (active)
O=c1oc2ccccc2c(O)c1/C=N\c1nc(-c2ccccc2)cs1	41%	99% (active)	8.95%	42	99% (active)	16.4%	53	100% (active)	31.9%	36	97% (active)	36.6%	81% (active)	100% (active)	17.1%	34	99% (active)	91.8% (active)
Nc1ccc2nc(N)sc2c1	-5%	8%	20.1%	-6	2%	-3.75%	0	-47%	18.5%	0	2%	42.9%	-2%	90% (active)	-15.2%	-4	4%	-6.65%
CC(C)NC(=O)OCc1c2c(n(C)c1COC(=O)NC(C)C)-c1ccccc1CC2	77% (active)	97% (active)	98.2% (active)	14	98% (active)	98.6% (active)	13	97% (active)	98.4% (active)	-5	97% (active)	97.8% (active)	4%	98% (active)	97.6% (active)	26	96% (active)	98.2% (active)
